The target of assay [1] is Protein phosphatase 1D (Homo sapiens) (UniProt O15297). As to the kind of experiment: RapidFire Mass Spectrometry qHTS Assay for Modulators of WT P53-Induced Phosphatase 1 (WIP1) (AID 1347424).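 Note: amount of dephosphorylated VEPPL-S-QETFS peptide product formed by WIP1; series mostly up to about 63 µM.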 In outline: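 Mass-spectrometric measurement of dephosphorylated peptide after a 5 min room-temperature reaction of 10 nM WIP1 with 2 uM phosphopeptide, following 1 h compound preincubation in 30 mM MgCl2 buffer.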

Assay [2] shares this target. As to the kind of experiment: Rhodamine-PBP qHTS Assay for Modulators of WT P53-Induced Phosphatase 1 (WIP1) (AID 1347425). In short, it runs like this:
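The read-out is the change in Rhodamine-PBP fluorescence (f1 - f0, ex 525/em 598 nm) as Pi is released, read each minute for 11 min. Final reaction: 5 nM WIP1, 10 uM phosphopeptide VEPPL-pS-QETFS, 10 uM Rh-PBP, 50 mM Tris-HCl pH 7.5, 30 mM MgCl2. Compound was preincubated with enzyme for 1 hour at room temperature.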

Assay [3] is described as follows: qHTS to identify inhibitors of the type 1 interferon - major histocompatibility complex class I in skeletal muscle: primary screen against the NCATS Pharmaceutical Collection (AID 1347407).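 Note: luminescence of HiBiT knocked into endogenous HLA-B as interferon-induced MHC class I level.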 In outline: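 HLA-B HiBiT myoblasts, dexamethasone-free growth medium + 4 ng/ml IFN-b; compounds pinned 1 h after seeding, […] from 46 uM; 24 h, 37 C, 5% CO2; lytic HiBiT detection, 10 min RT, luminescence.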

A short description of assay [4]: Primary qHTS for inhibitors of La Crosse Virus (LACV) - induced cell death in SH-SY5Y cells (AID 1508616). Note: potency is the fitted concentration of half-maximal effect. In short, it runs like this:
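SH-SY5Y, 6000 cells/well; cpd via pin tool in DMSO; LACV 0.01 MOI; 6 d 37C 5% CO2; ATPLite, 5 min RT; luminescence normalized to ±virus DMSO controls.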
In general terms: In qHTS, concentration-response curves come from the screen itself.

Assay [5] concerns the target Calcium and integrin-binding protein 1 (Homo sapiens) (UniProt Q99828). As to the kind of experiment: Primary qHTS for Identification of Calcium Integrin Binding Protein 1 (CIB1) Competitor (AID 1508620).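 Note: GST tagged CIB1 binding a fluorescein labelled alphaIIb integrin peptide tracer; top concentration of the series differs between compounds.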 In short, it runs like this:
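Fluorescence polarization competition: CIB1-GST (1 uM final) preincubated with compound 15 min at room temperature, then FITC-labeled alphaIIb peptide (100 nM final) added for another 15 min. Polarization read at Ex 480/Em 540.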

A short description of assay [6]: Confirmatory qHTS for small molecule stabilizers of the endoplasmic reticulum resident proteome: Secreted ER Calcium Modulated Protein (SERCaMP) assay (AID 1508628). Note: nearly all actives have a fitted effect of over 40% in size. Note: potency is the fitted concentration of half-maximal effect. In short, it runs like this:
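Reporter secretion upon ER calcium depletion (100 nM thapsigargin, 4 h, 37C) is measured as medium luminescence with coelenterazine, after 16 h compound pretreatment of SH-SY5Y-GLuc-SERCaMP cells; primary at three concentrations up to 38.3 uM, follow-up at 11 (up to 76.6 uM).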

The nature of assay [7]: qHTS for inhibitors of adenylyl cyclases using a fission yeast platform: a pilot screen against the NCATS LOPAC library (AID 1347410). In outline:
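Read-out: fbp1-GFP fluorescence by laser scanning cytometry (488 nm laser), a gain of signal when AC/cAMP-PKA signalling is inhibited. Strain CHP2027 expressing AC9, GNAS and PDE4D2; compounds at up to 57 µM; 18 h, 30C.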

A short description of assay [8]: Validation qHTS assay for inhibitors of Activation Induced Cytidine Deaminase (AID): UDG Counterscreen signal (AID 1347427). In outline:
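Fluorescence at 560 nm excitation, 665 nm emission reports UDG signal after 250 mM NaOH (2x) addition and 30 min. Enzymes (AID 1 uM, UDG 2 U/mL, at 4/3x) preincubated 10 min with compound, then 4 h with 4x 250 nM DJC20/DJC23 substrate at room temperature.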

Assay [9] addresses Single-stranded DNA cytosine deaminase (Homo sapiens) (UniProt Q9GZX7). Kind of assay: Validation qHTS assay for inhibitors of Activation Induced Cytidine Deaminase (AID): AID signal (AID 1347429). In short, it runs like this:
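Steps: dispense AID with UDG; pin-transfer compound up to 114 uM final; add DJC20/DJC23 substrate and hold 4 hr at room temperature; add NaOH, hold 30 min; read FRET signal (540/590 nm).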

Assay [10] in a line: qHTS to identify inhibitors of the type 1 interferon - major histocompatibility complex class I in skeletal muscle: primary screen against the NCATS Mechanism Interrogation Plate v5.0 (MIPE) Libary (AID 1347411). Note: nearly all actives have a fitted effect of over 65% in size. Note: potency is the fitted concentration of half-maximal effect. In outline: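 Seed engineered human myoblasts (HLA-B HiBit) in medium without dexamethasone containing 4 ng/ml IFN-beta; after 1 hr add compound titrations (top 46 uM final). Incubate 24 hrs at 37 C, lyse 10 min with HiBiT reagent, read luminescence.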

The nature of assay [11]: Counterscreen qHTS for small molecule stabilizers of the endoplasmic reticulum resident proteome: GLuc-NoTag assay (AID 1508627). Note: series mostly up to about 76 µM. In short, it runs like this:
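Secreted GLuc lacking the SERCaMP modification is measured in SH-SY5Y cells exposed to compound for 19 h and then to thapsigargin (100 nM, 4 h) to deplete ER calcium; hits retested at 11 concentrations, up to 76.6 uM.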
In general terms: A counterscreen serves to expose hits that act by an unwanted route or on another target.

Structures are written as SMILES. Results filed as inconclusive are left out. The source made the active and inactive calls. Calls come from the whole dose curve; as a rule, active = well fitted curve in the direction sought with a large enough effect; inconclusive = small, poorly fitted or top-dose-only effect, or another doubt; inactive = no such curve, though single readings can be large; an effect the other way counts as inactive or inconclusive.

Among the data in PubChem BioAssay (NCATS) are outcome and Potency values, retold here.

Sequence of Single-stranded DNA cytosine deaminase (Homo sapiens) (Q9GZX7 whole entry, looked up): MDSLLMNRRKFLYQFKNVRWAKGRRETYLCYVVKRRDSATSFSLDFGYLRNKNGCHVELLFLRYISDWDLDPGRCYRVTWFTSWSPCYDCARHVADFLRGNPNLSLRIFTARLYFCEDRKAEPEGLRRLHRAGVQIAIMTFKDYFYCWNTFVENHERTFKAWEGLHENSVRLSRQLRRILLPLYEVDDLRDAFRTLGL
Sequence of Protein phosphatase 1D (Homo sapiens) (O15297 whole entry, looked up): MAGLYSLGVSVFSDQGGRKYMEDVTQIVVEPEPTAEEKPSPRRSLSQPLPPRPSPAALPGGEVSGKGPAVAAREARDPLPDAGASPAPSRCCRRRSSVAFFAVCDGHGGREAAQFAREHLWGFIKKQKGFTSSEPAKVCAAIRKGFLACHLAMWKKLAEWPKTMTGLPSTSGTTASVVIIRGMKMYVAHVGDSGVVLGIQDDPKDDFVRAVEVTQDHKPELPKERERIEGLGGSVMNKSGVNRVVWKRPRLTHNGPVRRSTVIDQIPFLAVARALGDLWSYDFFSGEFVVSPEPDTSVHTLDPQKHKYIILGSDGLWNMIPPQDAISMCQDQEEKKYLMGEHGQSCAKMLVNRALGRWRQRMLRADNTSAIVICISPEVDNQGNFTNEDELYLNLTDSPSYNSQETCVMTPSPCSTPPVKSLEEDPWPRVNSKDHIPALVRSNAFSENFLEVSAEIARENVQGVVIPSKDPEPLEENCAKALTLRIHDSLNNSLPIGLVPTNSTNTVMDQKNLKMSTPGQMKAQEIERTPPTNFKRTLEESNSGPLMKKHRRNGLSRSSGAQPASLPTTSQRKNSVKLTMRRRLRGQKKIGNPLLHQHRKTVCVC
Sequence of Calcium and integrin-binding protein 1 (Homo sapiens) (Q99828 whole entry, looked up): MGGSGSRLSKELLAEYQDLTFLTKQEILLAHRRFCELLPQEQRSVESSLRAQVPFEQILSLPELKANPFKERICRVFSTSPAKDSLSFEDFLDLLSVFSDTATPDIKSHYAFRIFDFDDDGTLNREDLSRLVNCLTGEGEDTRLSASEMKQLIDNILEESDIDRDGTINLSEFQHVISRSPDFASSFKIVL

Turning to `O=C(O)c1cccnc1`, the result in assay [1] and in assay [2] was inactive.

With `COc1nc(N)nc2c1ncn2[C@@H]1O[C@H](CO)[C@@H](O)[C@@H]1O`, the Potency result in assay [3] and in assay [4] was “inactive” in each case. For the same molecule, the molecule was classed as inactive in [1], in [2] and in assay [5].

Take `CO[C@@H]1[C@@H](OC(N)=O)[C@@H](O)[C@H](Oc2ccc3c(O)c(NC(=O)c4ccc(O)c(CC=C(C)C)c4)c(=O)oc3c2C)OC1(C)C`: the Potency result in assay [3] and in assay [4] was “inactive” each time. Moreover, the molecule was classed as inactive in assay [2] and in assay [5]. The Potency in [6] is 35.5 µM (active).

As to `Cc1ncc([N+](=O)[O-])n1CCO`, the result in [1], in assay [2] and in assay [5] was inactive. The Potency entry in assay [4] is “inactive”.

For the molecule `CCCCc1oc2ccc(NS(C)(=O)=O)cc2c1C(=O)c1ccc(OCCCN(CCCC)CCCC)cc1`, the molecule was called inactive in assay [1], in assay [2] and in assay [5]. The Potency entry in [4] was “inactive”.

As to `NC1(c2ccc(-c3nc4ccn5c(=O)[nH]nc5c4cc3-c3ccccc3)cc2)CCC1`, the outcome in assay [1], in assay [2] and in [5] was inactive. Besides, in assay [4], the Potency entry was “inactive”.

As for `COc1cc2nc(N3CCCN(C)CC3)nc(NC3CCN(Cc4ccccc4)CC3)c2cc1OC`, the result in assay [7], in [8], in assay [9] and in assay [5] was inactive.

As to `Cc1c(-c2ccc(O)cc2)n(Cc2ccc(OCCN3CCCCCC3)cc2)c2ccc(O)cc12`, the molecule was classed as inactive in assay [1] and in assay [2].

In the case of `CC(=O)CC(c1ccccc1)c1c(O)c2ccccc2oc1=O` (centres undefined), the Potency in [10] was 13.1 µM (active). Further, the call in [1], in assay [2] and in [5] was inactive. Further, the Potency result in [4] was “inactive”.

For the molecule `Cc1cccc(N(C)C(=S)Oc2ccc3ccccc3c2)c1`, the Potency result in [3] and in assay [4] was “inactive” throughout. The call in assay [1], in assay [2] and in assay [5] was inactive.

Turning to `NC(=O)N1c2ccccc2CC(=O)c2ccccc21`, the Potency result in assay [3] and in [4] was “inactive” throughout. Also, the outcome in [1] and in assay [5] was inactive.

Consider `CCC(=O)O[C@]1(C(=O)SCF)[C@H](C)C[C@H]2[C@@H]3C[C@H](F)C4=CC(=O)C=C[C@]4(C)[C@@]3(F)[C@@H](O)C[C@@]21C`, for which the Potency entry in [10] and in assay [4] was “inactive” each time. The call in assay [1], in assay [2] and in assay [5] was inactive.

For the molecule `Cc1onc(-c2ccccc2Cl)c1C(=O)N[C@@H]1C(=O)N2[C@@H]1SC(C)(C)[C@@H]2C(=O)O`, the Potency entry in assay [3] and in [4] was “inactive” in each case. Further, the outcome in [1], in [2] and in [5] was inactive.

As for `O=C(O)CCn1c2c(c3ccccc31)C[C@H](NS(=O)(=O)c1ccc(F)cc1)CC2`, the call in [1] and in assay [2] was inactive.

For `O=S(=O)(c1cccc2cnccc12)N1CCCNCC1`, the Potency result in [10] and in assay [4] was “inactive” each time. In addition, the result in assay [1], in assay [2] and in [5] was inactive.

As to `COC(=O)Nc1nc2ccc(S(=O)c3ccccc3)cc2[nH]1` (centres undefined), the call in assay [1] and in assay [2] was inactive. Also, the Potency in [4] was 0.355 µM (active).

`Cc1ccc(S(=O)(=O)N[C@@H](Cc2ccccc2)C(=O)CCl)cc1`: the molecule was classed as inactive in assay [7], in assay [8], in [9] and in assay [5].

For `CCOC(=O)[C@H](CCc1ccccc1)N[C@H]1CCc2ccccc2N(CC(=O)O)C1=O`, the Potency result in assay [10] and in assay [4] was “inactive” in each case. Besides, the result in assay [1] and in assay [2] was inactive.

On to `N=C(N)c1ccc(OCCCCCOc2ccc(C(=N)N)cc2)cc1`, for which the molecule was classed as inactive in assay [1], in [2] and in assay [5].

`COc1cnc(NS(=O)(=O)c2ccc(N)cc2)nc1`: the Potency entry in assay [3] and in assay [4] was “inactive” throughout. Moreover, the outcome in assay [1], in assay [2] and in [5] was inactive.

On to `C1CCC(C(CC2CCCCN2)C2CCCCC2)CC1` (centres undefined), for which the molecule was classed as inactive in assay [1], in assay [2] and in [5]. For the same molecule, the Potency entry in [4] was “inactive”.

Turning to `COc1cc2ncnc(Nc3cccc(Cl)c3)c2cc1OC`, the outcome in assay [7], in [8], in assay [9] and in [5] was inactive. For the same molecule, the Potency in [10] is 29.4 µM (active). Moreover, the Potency entry in assay [4] is “inactive”.

On to `COc1ccc2c(c1)c(CC(=O)OCC(=O)O)c(C)n2C(=O)c1ccc(Cl)cc1`, for which the Potency result in [3] and in assay [4] was “inactive” in each case. Also, the outcome in assay [1] and in assay [5] was inactive.

Consider `COc1cc2c(Nc3ccc(Br)cc3F)ncnc2cc1OCC1CCN(C)CC1`, for which the Potency entry in assay [3] is “inactive”. Moreover, the molecule was classed as inactive in assay [1], in assay [2] and in assay [5].

In the case of `CCn1cc(C(=O)O)c(=O)c2cc(F)c(N3CCNCC3)nc21`, the Potency result in assay [3], in assay [4] and in assay [6] was “inactive” throughout. For the same molecule, the molecule was called inactive in assay [1], in assay [2] and in assay [11].

Take `COC(=O)Nc1nc2ccc(Sc3ccccc3)cc2[nH]1`: the result in assay [2] and in assay [5] was inactive. Also, the Potency in [4] is 0.199 µM (active).

As to `Cc1noc(NS(=O)(=O)c2ccc(N)cc2)c1C`, the result in [1], in [2] and in [5] was inactive. Besides, the Potency entry in assay [4] is “inactive”.

For the molecule `Cc1cccc(Nc2ccncc2S(=O)(=O)NC(=O)NC(C)C)c1`, the molecule was called inactive in assay [1] and in assay [2]. Further, the Potency entry in [4] was “inactive”.
